From PubChem BioAssay
In the library only some 2.7% were active in any assay of this set; here they are far more common.
CF NFkB inh – inhibitors of cystic fibrosis induced NF-kB; KKLEB NF-kB-GFP reporter, PAF-induced, GFP fluorescence overnight; inhibition, % at 5 µM; actives 0.86% (n = 360,000);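 active means at least 50% inhibition at 5 µM, scaled per plate between neutral and stimulator controls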;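 further: PAF is a Pseudomonas aeruginosa culture filtrate used as stimulus; plate controls were PAF-stimulated DMSO wells for no effect and unstimulated DMSO wells for full effect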
TRPM1 prom inh – inhibitors of MITF-driven TRPM1 promoter in melanoma cells. SK-MEL-5 TRPM1 promoter luciferase, 24 h. inhibition, % at 12.5 µM. actives 0.83% (n = 330,000);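 active means mean inhibition across replicates of 60% or more, whatever share of single replicates reaches that level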
Shn3 inh set2 – Schnurri-3 reporter inhibition in Clone20 osteoblasts; inhibition, % at 12.5 µM; actives 0.52% (n = 360,000); AID 588674; Clone20 osteoblast Shn3 3'UTR firefly luciferase, 24 h;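 active means mean inhibition of at least 75% with every replicate also reaching 75%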;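 further: 0% = median of neutral control wells and 100% = pilot-screen positive control compound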
Peg3 prom inh – inhibitors of Peg3 promoter; HeLa PEG-Prom luciferase reporter, luminescence, overnight; inhibition, % at 20 µM; actives 1.7% (n = 360,000); AID 588405;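 active means inhibition of at least 50% at 20 µM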
HIF-2a inh – HIF-2a inhibition | 786-0 RCC cells HIF-2a reporter, luciferase luminescence, overnight | inhibition, % at 18.8 µM | actives 0.72% (n = 360,000) | AID 624352;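 active means inhibition of the luminescence signal of 40% or more relative to plate controls, in a single-dose primary screen at 18.75 µM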
KKLEB cytotox – counter-screen for CF NF-kB inhibitors: cytotoxicity; activity change (cytotoxicity), % at 5 µM; actives 0.36% (n = 360,000); AID 602141; KKLEB CF airway cells viability, ATPlite luminescence, overnight; active compounds read low; cells stimulated with P. aeruginosa culture filtrate;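 active means corrected activity change at or below -50% at 5 µM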
* = called active by the depositor.

What do the screens show for `CCOc1ccc(-n2ccn(CC(=O)NCCc3ccccc3)c(=O)c2=O)cc1`?
CF NFkB inh: -12; TRPM1 prom inh: 0; Shn3 inh set2: -1; Peg3 prom inh: 9; HIF-2a inh: 19; KKLEB cytotox: -4

How did CCOC(=O)c1ccc(-c2ccc(/C=C(\C#N)C(=O)NCc3cccs3)o2)cc1 do in these assays?
CF NFkB inh: 2; TRPM1 prom inh: 45; Shn3 inh set2: 16; Peg3 prom inh: 72*; HIF-2a inh: 5; KKLEB cytotox: 4

How did C[C@H](O)[C@@H]1CN2CCc3c([nH]c4ccc(-c5ccc6c(c5)OCO6)cc34)[C@@H]2C[C@@H]1N(C)C(=O)Nc1cc(Cl)cc(Cl)c1 do in these assays?
CF NFkB inh: 35; Shn3 inh set2: 52; Peg3 prom inh: 67*; HIF-2a inh: 9; KKLEB cytotox: -5

How did CCOc1ccc(Br)cc1S(=O)(=O)Nc1cccc(S(=O)(=O)N2CCOCC2)c1 do in these assays?
CF NFkB inh: -10; TRPM1 prom inh: -20; Shn3 inh set2: -13; Peg3 prom inh: 15; HIF-2a inh: 19; KKLEB cytotox: 4

What do the screens show for `Cn1cnnc1SCC(=O)Nc1ccccc1Oc1ccccc1`?
CF NFkB inh: 7; TRPM1 prom inh: -2; Shn3 inh set2: 0; Peg3 prom inh: 1; HIF-2a inh: 11; KKLEB cytotox: 2

Results for Cc1cc(C)cc(C(=O)NCC(=O)OCN2C(=O)c3ccccc3C2=O)c1 ?
CF NFkB inh: 23; TRPM1 prom inh: 1; Shn3 inh set2: -7; Peg3 prom inh: 52*; HIF-2a inh: -7; KKLEB cytotox: -2

What do the screens show for `CCn1c2ccccc2c2cc(N=C3SC(CC(=O)Nc4ccccc4)C(=O)N3C)ccc21` (configuration not stated)?
CF NFkB inh: 56*; TRPM1 prom inh: 0; Shn3 inh set2: 9; Peg3 prom inh: 11; HIF-2a inh: 20; KKLEB cytotox: -52*

What do the screens show for `CCC(=O)NC(c1ccc(Cl)cc1Cl)c1ccc2cccnc2c1O` (configuration not stated)?
CF NFkB inh: -44; TRPM1 prom inh: 57; Shn3 inh set2: inconclusive; Peg3 prom inh: 50; HIF-2a inh: -21; KKLEB cytotox: -8

How did Cc1cc(C)cc(NC(=O)NCC2CCN(Cc3cc(C)ccc3C)CC2)c1 do in these assays?
CF NFkB inh: 6; TRPM1 prom inh: 4; Shn3 inh set2: 3; Peg3 prom inh: 84*; HIF-2a inh: 22; KKLEB cytotox: -18

What do the screens show for `O=C1Cc2c([nH]c3ccc([N+](=O)[O-])cc23)-c2ccccc2N1`?
CF NFkB inh: 84*; TRPM1 prom inh: 12; Shn3 inh set2: 53; Peg3 prom inh: 108*; HIF-2a inh: -57; KKLEB cytotox: -29

What do the screens show for `COC(=O)c1cccc(NS(=O)(=O)c2cccs2)c1C`?
CF NFkB inh: -5; TRPM1 prom inh: -9; Shn3 inh set2: -2; Peg3 prom inh: 2; HIF-2a inh: -27; KKLEB cytotox: 5

What do the screens show for `O=S(=O)(O)c1cccc2c(N=Nc3ccc(O)c4ncccc34)cccc12`?
CF NFkB inh: -3; TRPM1 prom inh: 13; Shn3 inh set2: 3; Peg3 prom inh: 1; HIF-2a inh: 3; KKLEB cytotox: 3

What do the screens show for `O=C(NCc1ccccc1C(F)(F)F)c1cccc2c1C(=O)c1ccc(N3CCC(N4CCCCC4)CC3)cc1S2(=O)=O`?
CF NFkB inh: 4; Shn3 inh set2: inconclusive; Peg3 prom inh: 106*; HIF-2a inh: -13; KKLEB cytotox: -13

What do the screens show for `CC(=O)OCCNc1cc(N2CCN(C)CC2)c2noc3c2c1C(=O)c1ccccc1-3`?
CF NFkB inh: -165; Shn3 inh set2: 0; Peg3 prom inh: 3; HIF-2a inh: -5; KKLEB cytotox: -2

Results for O=C(NCc1cccs1)c1ccc(Cl)c(S(=O)(=O)N2CCOCC2)c1 ?
CF NFkB inh: 5; Shn3 inh set2: -1; Peg3 prom inh: 4; HIF-2a inh: 3; KKLEB cytotox: -1

What do the screens show for `CSC1SCC2C(=O)N(C)C(C(C)C)C(=O)OCC(NC(=O)c3cnc4ccccc4n3)C(=O)NC(C)C(=O)N(C)C1C(=O)N(C)C(C(C)C)C(=O)OCC(NC(=O)c1cnc3ccccc3n1)C(=O)NC(C)C(=O)N2C` (configuration not stated)?
CF NFkB inh: 96*; TRPM1 prom inh: 46; Shn3 inh set2: 94*; Peg3 prom inh: 99*; HIF-2a inh: 63*; KKLEB cytotox: -37

Results for NC(Cc1ccc(C(F)(F)F)cc1)c1csc(NC(=O)Nc2ccccc2Oc2ccccc2)n1 (configuration not stated) ?
CF NFkB inh: 15; Shn3 inh set2: 49; Peg3 prom inh: 98*; HIF-2a inh: 19; KKLEB cytotox: -22
